Source: the supplement of paper PMC10849652
Of roughly 7,900 targets only a part is listed; those with a hit were picked by preference. About 0.6% of all pairs of compound and target were hits.

Experiments:
Test in all cases: log2 fold change, soluble protein after heating vs DMSO (PISA); higher = thermal stabilisation; K562 cells, 10 uM, 30 min; active = over 0.2 and 3.5 SD of the protein, either way, in both replicates (recomputed)
[1] = compound: CS(=O)(=O)c1ccc(-c2cnc(N)c(C(=O)Nc3ccccc3)n2)cc1
Method in brief: (§1)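 Aliquots of K562 cells (2×10^6 cells/mL) treated with 10 μM compound for 30 min were heated for 3 min over 48°C-58°C. After pooling and extraction in PBS with 0.5% NP-40 at 4°C, soluble protein from a 21,000xg, 90 min spin was quantified by TMTpro 16plex LC-MS/MS with channel sums equalised. Thermal stability is expressed against control samples, from duplicates, as a log2 fold change.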

crizotinib = compound: C[C@@H](Oc1cc(-c2cnn(C3CCNCC3)c2)cnc1N)c1c(Cl)ccc(F)c1Cl [crizotinib]
Method in brief: as §1

[2] = compound: C[C@H](C1=CC=C(C=C1)C(=O)NC2=C3C=CNC3=NC=C2)N
Method in brief: as §1

duvelisib = compound: C[C@H](Nc1ncnc2nc[nH]c12)c1cc2cccc(Cl)c2c(=O)n1-c1ccccc1 [duvelisib]
Method in brief: as §1

gandotinib = compound: Cc1cc(Nc2cc(CN3CCOCC3)c3nc(C)c(Cc4ccc(Cl)cc4F)n3n2)n[nH]1 [gandotinib]
Method in brief: as §1

tozasertib = compound: Cc1cc(Nc2cc(N3CCN(C)CC3)nc(Sc3ccc(NC(=O)C4CC4)cc3)n2)n[nH]1 [tozasertib]
Method in brief: as §1

[3] = compound: Cc1cc(SCc2sc(-c3ccc(C(F)(F)F)cc3)nc2C)ccc1OCC(=O)O
Method in brief: as §1

doramapimod = compound: Cc1ccc(-n2nc(C(C)(C)C)cc2NC(=O)Nc2ccc(OCCN3CCOCC3)c3ccccc23)cc1 [doramapimod]
Method in brief: as §1

bafetinib = compound: Cc1ccc(NC(=O)c2ccc(CN3CC[C@H](N(C)C)C3)c(C(F)(F)F)c2)cc1Nc1nccc(-c2cncnc2)n1 [bafetinib]
Method in brief: as §1

[4] = compound: Cc1cccc(CC(=O)N2CCc3c2ccc(-c2cn(C)c4ncnc(N)c24)c3F)n1
Method in brief: as §1

nilotinib = compound: Cc1cn(-c2cc(NC(=O)c3ccc(C)c(Nc4nccc(-c5cccnc5)n4)c3)cc(C(F)(F)F)c2)cn1 [nilotinib]
Method in brief: as §1

[5] = compound: Cc1nc(Nc2n[nH]c3c2CN(C(=O)N[C@H](CN(C)C)c2ccccc2)C3(C)C)c2sccc2n1
Method in brief: as §1

dasatinib = compound: Cc1nc(Nc2ncc(C(=O)Nc3c(C)cccc3Cl)s2)cc(N2CCN(CCO)CC2)n1 [dasatinib]
Method in brief: as §1

[6] = compound: Cc1ncc(-c2ccnc(Nc3ccc(S(C)(=O)=O)cc3)n2)n1C(C)C
Method in brief: as §1

[7] = compound: Cn1cc(-c2ccc3c(c2)CCN3C(=O)Cc2cccc(C(F)(F)F)c2)c2c(N)ncnc21
Method in brief: as §1

tipifarnib = compound: Cn1cncc1[C@@](N)(c1ccc(Cl)cc1)c1ccc2c(c1)c(-c1cccc(Cl)c1)cc(=O)n2C [tipifarnib]
Method in brief: as §1

mubritinib = compound: FC(F)(F)c1ccc(/C=C/c2nc(COc3ccc(CCCCn4ccnn4)cc3)co2)cc1 [mubritinib]
Method in brief: as §1

[8] = compound: C[C@@H]1COCCN1C2=NC(=NC(=C2)C3(CC3)S(=O)(=O)C)C4=C5C=CNC5=CC=C4
Method in brief: as §1

ispinesib = compound: Cc1ccc(C(=O)N(CCCN)[C@@H](c2nc3cc(Cl)ccc3c(=O)n2Cc2ccccc2)C(C)C)cc1 [ispinesib]
Method in brief: as §1

[9] = compound: Cn1cc(-c2ccc3nnc(C(F)(F)c4ccc5ncccc5c4)n3n2)cn1
Method in brief: as §1

Measured: log2 fold change

NIPSNAP3B (UniProt Q9BS92)
Sequence of UniProt Q9BS92 (Q9BS92 whole entry, looked up): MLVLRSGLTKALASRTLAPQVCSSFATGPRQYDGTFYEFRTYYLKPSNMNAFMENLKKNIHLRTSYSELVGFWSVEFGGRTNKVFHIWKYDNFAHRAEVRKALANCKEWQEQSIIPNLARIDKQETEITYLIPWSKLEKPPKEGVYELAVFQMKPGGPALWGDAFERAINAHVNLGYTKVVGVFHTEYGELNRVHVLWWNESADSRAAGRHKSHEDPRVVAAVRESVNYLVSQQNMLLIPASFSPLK
inactive: [1] 0.03 | crizotinib 0.053 | [2] 0.015 | duvelisib -0.18 | gandotinib 0.082 | tozasertib -0.045 | [3] 0.039 | doramapimod -0.102 | bafetinib -0.085 | [4] -0.054 | nilotinib -0.029 | [5] 0.01 | dasatinib -0.044 | [6] 0.013 | [7] 0.109 | tipifarnib -0.018 | mubritinib 0.083

NDUFA7 (UniProt O95182)
Sequence of UniProt O95182 (O95182 whole entry, looked up): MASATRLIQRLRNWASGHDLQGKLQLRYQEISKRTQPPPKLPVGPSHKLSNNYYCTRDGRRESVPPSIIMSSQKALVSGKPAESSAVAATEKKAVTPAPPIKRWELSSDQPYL
active: mubritinib 0.247
inactive: [1] -0.004 | crizotinib -0.103 | [8] 0.02 | [2] 0.039 | duvelisib 0.012 | gandotinib -0.12 | tozasertib -0.101 | [3] 0.07 | doramapimod -0.041 | ispinesib -0.118 | bafetinib -0.056 | [4] 0.124 | nilotinib 0.016 | [5] -0.025 | dasatinib -0.145 | [6] -0.059 | [7] -0.005 | [9] -0.061 | tipifarnib 0.002

MPHOSPH8 isoform 2 (UniProt Q99549)
inactive: [1] -0.068 | crizotinib -0.036 | [8] -0.05 | [2] 0.045 | duvelisib -0.006 | tozasertib 0.04 | [3] -0.018 | doramapimod 0.059 | ispinesib 0.18 | dasatinib -0.025 | [7] -0.019 | [9] -0.116 | tipifarnib 0.01 | mubritinib 0.031

MYH10 isoform 3 (UniProt P35580)
inactive: [1] -0.013 | crizotinib -0.038 | [8] 0.056 | [2] -0.026 | duvelisib 0.023 | gandotinib -0.004 | tozasertib -0.009 | [3] 0.013 | doramapimod 0.009 | ispinesib 0.01 | bafetinib -0.046 | [4] 0.033 | nilotinib -0.049 | [5] -0.001 | dasatinib -0.057 | [6] 0.004 | [7] 0.056 | [9] 0.011 | tipifarnib -0.083 | mubritinib 0.059

NECTIN2 isoform 2 (UniProt Q92692)
Sequence of UniProt Q92692 (Q92692 whole entry, looked up): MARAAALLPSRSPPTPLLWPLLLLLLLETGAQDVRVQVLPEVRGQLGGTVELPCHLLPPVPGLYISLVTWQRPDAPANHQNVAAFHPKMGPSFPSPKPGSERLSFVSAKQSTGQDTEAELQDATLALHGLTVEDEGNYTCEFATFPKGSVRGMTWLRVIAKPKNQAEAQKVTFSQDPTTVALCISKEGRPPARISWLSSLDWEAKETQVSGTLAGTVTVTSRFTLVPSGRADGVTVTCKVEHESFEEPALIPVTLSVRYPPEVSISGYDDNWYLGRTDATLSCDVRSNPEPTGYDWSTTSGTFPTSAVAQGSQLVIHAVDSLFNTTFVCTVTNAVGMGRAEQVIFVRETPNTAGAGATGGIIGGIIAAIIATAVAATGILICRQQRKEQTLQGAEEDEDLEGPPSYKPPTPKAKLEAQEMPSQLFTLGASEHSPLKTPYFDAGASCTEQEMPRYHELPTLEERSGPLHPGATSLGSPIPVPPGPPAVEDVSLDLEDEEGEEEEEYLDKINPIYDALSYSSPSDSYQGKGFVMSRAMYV
inactive: [1] -0.059 | crizotinib 0.062 | [8] -0.2 | duvelisib -0.248 | gandotinib -0.206 | [3] -0.149 | doramapimod -0.086 | ispinesib 0.198 | bafetinib -0.64 | [4] 0.145 | nilotinib 0.129 | [5] -0.016 | dasatinib 0.001 | [6] 0.006 | [9] -0.129 | mubritinib -0.049

NDFIP1 (UniProt Q9BT67)
inactive: [1] 0.349 | crizotinib -0.004 | [8] 0.045 | [2] -0.167 | duvelisib 0.039 | gandotinib 0.052 | tozasertib 0.046 | [3] 0.08 | doramapimod -0.068 | ispinesib 0.015 | bafetinib -0.137 | [4] -0.08 | nilotinib -0.214 | [5] 0.354 | dasatinib 0.039 | [6] 0.225 | [7] -0.038 | [9] -0.072 | mubritinib -0.024

MLST8 (UniProt Q9BVC4)
Sequence of UniProt Q9BVC4 (Q9BVC4 whole entry, looked up): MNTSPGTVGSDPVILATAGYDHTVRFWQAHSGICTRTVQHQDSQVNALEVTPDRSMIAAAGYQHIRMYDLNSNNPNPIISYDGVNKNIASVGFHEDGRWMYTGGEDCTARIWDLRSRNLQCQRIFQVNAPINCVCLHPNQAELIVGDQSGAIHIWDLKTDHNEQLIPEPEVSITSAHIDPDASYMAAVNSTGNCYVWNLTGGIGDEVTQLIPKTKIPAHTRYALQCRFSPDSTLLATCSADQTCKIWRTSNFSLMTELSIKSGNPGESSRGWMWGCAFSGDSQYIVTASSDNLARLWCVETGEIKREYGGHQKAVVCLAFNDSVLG
inactive: [1] -0.07 | crizotinib -0.12 | [8] 0.014 | [2] 0.089 | duvelisib 0.067 | tozasertib 0.006 | [3] 0.079 | doramapimod 0.042 | bafetinib 0.005 | nilotinib -0.125 | [5] 0.085 | dasatinib -0.152 | [6] -0.059 | [7] 0.028 | tipifarnib -0.109 | mubritinib 0.1

OSBPL3 (UniProt Q9H4L5)
inactive: [1] 0.245 | crizotinib -0.017 | [8] -0.416 | [2] 0.572 | duvelisib -0.098 | tozasertib 0.198 | [3] 0.063 | doramapimod 0.189 | ispinesib -0.36 | nilotinib 0.316 | [5] 0.114 | dasatinib 0.447 | [6] -0.213 | [7] -0.081 | [9] -0.173 | tipifarnib -0.17

NAA11 (UniProt Q9BSU3)
Sequence of UniProt Q9BSU3 (Q9BSU3 whole entry, looked up): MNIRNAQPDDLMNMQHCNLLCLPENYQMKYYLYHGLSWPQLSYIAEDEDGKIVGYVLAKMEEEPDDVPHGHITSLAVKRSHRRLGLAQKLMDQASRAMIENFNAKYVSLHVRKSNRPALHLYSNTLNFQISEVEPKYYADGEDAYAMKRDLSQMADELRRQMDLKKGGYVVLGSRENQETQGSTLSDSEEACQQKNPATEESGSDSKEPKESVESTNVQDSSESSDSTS
inactive: [1] 0.027 | crizotinib -0.065 | [8] 0.006 | [2] 0.086 | duvelisib -0.015 | tozasertib 0.007 | [3] 0.114 | doramapimod -0.037 | ispinesib -0.009 | bafetinib 0 | nilotinib -0.093 | [5] 0.015 | dasatinib 0.059 | [6] -0.003 | [7] 0.102 | [9] 0.176 | tipifarnib 0.011 | mubritinib -0.081

NAGPA (UniProt Q9UK23)
Sequence of UniProt Q9UK23 (Q9UK23 whole entry, looked up): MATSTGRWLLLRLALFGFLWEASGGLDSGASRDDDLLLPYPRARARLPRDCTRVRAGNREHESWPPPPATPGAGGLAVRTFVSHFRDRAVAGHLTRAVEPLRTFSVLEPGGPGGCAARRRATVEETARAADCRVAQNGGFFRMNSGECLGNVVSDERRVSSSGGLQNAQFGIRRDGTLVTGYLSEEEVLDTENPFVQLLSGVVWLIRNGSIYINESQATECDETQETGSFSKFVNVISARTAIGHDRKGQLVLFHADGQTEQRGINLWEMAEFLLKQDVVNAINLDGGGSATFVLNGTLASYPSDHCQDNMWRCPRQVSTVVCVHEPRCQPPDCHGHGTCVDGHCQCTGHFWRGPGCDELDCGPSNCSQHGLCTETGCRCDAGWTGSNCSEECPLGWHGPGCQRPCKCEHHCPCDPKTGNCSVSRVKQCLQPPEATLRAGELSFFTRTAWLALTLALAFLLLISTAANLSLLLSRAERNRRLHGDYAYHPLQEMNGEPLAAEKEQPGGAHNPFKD
inactive: [1] 0.017 | crizotinib 0.178 | [8] -0.078 | [2] -0.014 | duvelisib 0.067 | gandotinib 0.024 | tozasertib -0.094 | [3] -0.079 | doramapimod 0.072 | bafetinib -0.076 | [4] -0.142 | nilotinib -0.082 | [5] 0 | dasatinib 0.053 | [6] 0.014 | [7] 0.023 | tipifarnib 0.245 | mubritinib -0.091

MITF (UniProt O75030)
Sequence of UniProt O75030 (O75030 whole entry, looked up): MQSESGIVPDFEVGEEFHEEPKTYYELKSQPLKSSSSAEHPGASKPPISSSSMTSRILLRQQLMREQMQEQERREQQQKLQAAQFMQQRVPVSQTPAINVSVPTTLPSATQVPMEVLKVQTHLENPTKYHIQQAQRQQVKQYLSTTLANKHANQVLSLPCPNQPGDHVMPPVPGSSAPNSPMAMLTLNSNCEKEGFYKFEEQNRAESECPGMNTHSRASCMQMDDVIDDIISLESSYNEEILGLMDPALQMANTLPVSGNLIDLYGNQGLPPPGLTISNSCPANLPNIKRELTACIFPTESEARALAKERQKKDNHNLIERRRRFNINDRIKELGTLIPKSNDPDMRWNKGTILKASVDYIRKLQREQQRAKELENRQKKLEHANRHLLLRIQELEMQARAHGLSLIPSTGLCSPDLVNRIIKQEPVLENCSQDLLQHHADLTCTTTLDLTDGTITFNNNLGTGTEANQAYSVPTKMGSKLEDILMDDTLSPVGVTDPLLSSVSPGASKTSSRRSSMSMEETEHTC
inactive: [1] 0.026 | crizotinib -0.137 | gandotinib -0.13 | doramapimod 0.006 | [4] 0.001 | nilotinib -0.071 | [5] -0.07 | [6] -0.047 | mubritinib 0.084

NA (UniProt B2RBV5)
Sequence of UniProt B2RBV5 (B2RBV5 whole entry, looked up): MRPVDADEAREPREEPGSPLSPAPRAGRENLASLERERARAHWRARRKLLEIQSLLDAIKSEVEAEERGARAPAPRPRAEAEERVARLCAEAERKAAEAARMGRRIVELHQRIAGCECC
inactive: [1] -0.027 | [8] 0.064 | gandotinib 0 | bafetinib -0.005 | [4] -0.084 | nilotinib -0.433 | [6] -0.195 | tipifarnib 0.075 | mubritinib 0.04
active: [5] 0.828

NA, A0A494C071
inactive: [8] 0.137 | [2] 0.043 | duvelisib 0.007 | gandotinib -0.352 | tozasertib -0.152 | [3] -0.102 | doramapimod 0.104 | [4] -0.057 | nilotinib 0.074 | [5] 0.329 | dasatinib 0.029 | [6] -0.439 | [7] 0.001 | mubritinib 0.094
active: crizotinib -0.887 | bafetinib -1.12

MORC2 (UniProt Q9Y6X9)
inactive: crizotinib 0.027 | [8] 0.065 | doramapimod -0.042 | bafetinib -0.036 | tipifarnib 0.018 | mubritinib 0.126

NKTR (UniProt P30414)
inactive: bafetinib 1.06 | tipifarnib 0.163 | mubritinib 0.167

OGFOD2 (UniProt Q6N063)
Sequence of UniProt Q6N063 (Q6N063 whole entry, looked up): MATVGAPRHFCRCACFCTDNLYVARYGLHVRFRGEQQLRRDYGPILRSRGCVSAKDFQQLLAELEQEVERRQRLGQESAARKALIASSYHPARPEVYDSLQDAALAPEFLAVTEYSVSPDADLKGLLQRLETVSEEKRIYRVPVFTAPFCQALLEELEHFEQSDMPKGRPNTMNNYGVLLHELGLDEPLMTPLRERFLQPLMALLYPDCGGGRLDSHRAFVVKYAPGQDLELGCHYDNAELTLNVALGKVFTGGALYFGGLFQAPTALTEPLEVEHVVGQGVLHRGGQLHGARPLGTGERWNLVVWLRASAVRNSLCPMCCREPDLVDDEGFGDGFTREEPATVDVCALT
inactive: crizotinib 0.04 | [8] 0.042 | [2] -0.058 | duvelisib 0.035 | gandotinib 0.278 | tozasertib 0.003 | [3] 0.034 | doramapimod 0.042 | ispinesib -0.032 | bafetinib 0.009 | [4] 0.171 | nilotinib 0.004 | [5] -0.007 | dasatinib -0.04 | [6] -0.023 | [7] -0.011 | [9] 0.132 | mubritinib 0.092

MSANTD2 (UniProt Q6P1R3)
inactive: [1] 0.295 | [8] 0.089 | duvelisib 0.019 | tozasertib 0.064 | [3] 0.039 | dasatinib -0.042

NA (UniProt J3KR12)
inactive: crizotinib 0.251 | [8] 0.061 | doramapimod -0.017 | ispinesib 0.006 | bafetinib 0.338 | nilotinib 0.208 | [5] -0.221 | [6] -0.196 | [9] -0.112 | mubritinib 0.16

MT-ND2 (UniProt P03891)
active: dasatinib -0.459
inactive: crizotinib 0.096 | [2] -0.028 | duvelisib 0.177 | gandotinib -0.064 | tozasertib 0.07 | [3] 0.101 | doramapimod -0.141 | ispinesib 0.336 | bafetinib 0 | [4] -0.173 | nilotinib -0.006 | [5] 0.018 | [6] -0.171 | [7] 0.279 | [9] 0.11 | tipifarnib 0.383 | mubritinib -0.01

NIPSNAP2 (UniProt C9J7B1)
inactive: [1] 0 | bafetinib -0.045 | mubritinib 0.173

NMU (UniProt P48645)
Sequence of UniProt P48645 (P48645 whole entry, looked up): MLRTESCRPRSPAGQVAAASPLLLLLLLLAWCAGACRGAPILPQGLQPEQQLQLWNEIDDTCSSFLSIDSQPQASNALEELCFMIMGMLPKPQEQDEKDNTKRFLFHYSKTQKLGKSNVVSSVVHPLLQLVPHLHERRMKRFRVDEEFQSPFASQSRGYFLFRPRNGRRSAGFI
inactive: crizotinib 0.025 | [8] -0.445 | [2] -0.026 | duvelisib -0.001 | gandotinib -0.159 | tozasertib -0.092 | [3] 0.127 | doramapimod -0.04 | ispinesib -0.186 | bafetinib -0.01 | [4] 0.152 | nilotinib 0.011 | [5] -0.022 | dasatinib 0.16 | [6] -0.012 | [7] -0.394 | [9] -0.11 | tipifarnib 0.276

MRM2 (UniProt Q9UI43)
Sequence of UniProt Q9UI43 (Q9UI43 whole entry, looked up): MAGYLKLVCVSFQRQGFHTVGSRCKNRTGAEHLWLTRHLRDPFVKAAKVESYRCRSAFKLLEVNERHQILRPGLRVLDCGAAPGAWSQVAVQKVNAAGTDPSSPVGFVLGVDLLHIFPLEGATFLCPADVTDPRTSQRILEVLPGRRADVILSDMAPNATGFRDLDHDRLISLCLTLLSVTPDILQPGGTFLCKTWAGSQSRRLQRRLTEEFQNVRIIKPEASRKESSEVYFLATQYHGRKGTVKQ
inactive: [2] -0.042 | duvelisib 0 | tozasertib -0.119 | [3] 0.123 | nilotinib -0.069 | [5] -0.049 | dasatinib -0.381 | [6] 0.043 | [7] 0.164 | tipifarnib -0.011

NPC1L1 (UniProt Q9UHC9)
Sequence of UniProt Q9UHC9 (Q9UHC9 whole entry, looked up): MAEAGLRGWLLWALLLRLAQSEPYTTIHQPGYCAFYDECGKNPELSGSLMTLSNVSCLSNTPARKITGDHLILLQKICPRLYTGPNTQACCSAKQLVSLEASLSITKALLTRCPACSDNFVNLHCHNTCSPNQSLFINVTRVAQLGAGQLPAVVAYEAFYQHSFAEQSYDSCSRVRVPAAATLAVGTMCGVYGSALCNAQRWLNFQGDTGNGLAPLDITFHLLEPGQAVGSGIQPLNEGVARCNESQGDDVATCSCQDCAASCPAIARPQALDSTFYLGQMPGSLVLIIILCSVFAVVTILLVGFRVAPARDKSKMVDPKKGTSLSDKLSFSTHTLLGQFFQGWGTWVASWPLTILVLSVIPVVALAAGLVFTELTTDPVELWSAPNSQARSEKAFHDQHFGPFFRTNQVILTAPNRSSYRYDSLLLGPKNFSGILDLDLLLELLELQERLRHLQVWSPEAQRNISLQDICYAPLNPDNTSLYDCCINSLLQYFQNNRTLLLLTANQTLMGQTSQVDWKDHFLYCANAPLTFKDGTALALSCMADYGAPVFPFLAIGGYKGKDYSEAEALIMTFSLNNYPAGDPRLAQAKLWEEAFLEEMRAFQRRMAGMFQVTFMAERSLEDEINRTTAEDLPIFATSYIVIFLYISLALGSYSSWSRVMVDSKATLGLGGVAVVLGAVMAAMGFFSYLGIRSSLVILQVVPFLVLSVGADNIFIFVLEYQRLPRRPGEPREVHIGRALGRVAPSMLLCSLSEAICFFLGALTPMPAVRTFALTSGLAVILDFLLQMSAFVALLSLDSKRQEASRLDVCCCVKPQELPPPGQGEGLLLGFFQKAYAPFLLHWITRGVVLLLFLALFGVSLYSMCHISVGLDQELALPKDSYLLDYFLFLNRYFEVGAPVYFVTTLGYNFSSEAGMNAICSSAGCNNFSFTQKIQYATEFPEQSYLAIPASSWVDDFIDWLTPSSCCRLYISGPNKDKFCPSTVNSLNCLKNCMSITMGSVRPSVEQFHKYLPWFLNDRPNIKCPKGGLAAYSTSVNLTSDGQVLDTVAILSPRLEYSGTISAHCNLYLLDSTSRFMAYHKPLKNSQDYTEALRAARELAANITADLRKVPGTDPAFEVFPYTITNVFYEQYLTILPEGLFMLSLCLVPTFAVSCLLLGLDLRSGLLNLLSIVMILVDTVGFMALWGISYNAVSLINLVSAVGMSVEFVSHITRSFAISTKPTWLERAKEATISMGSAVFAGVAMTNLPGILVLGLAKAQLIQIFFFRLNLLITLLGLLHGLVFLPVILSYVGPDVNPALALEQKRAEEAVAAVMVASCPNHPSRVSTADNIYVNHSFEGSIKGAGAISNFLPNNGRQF
inactive: [1] 0.002 | crizotinib -0.07 | [2] -0.044 | duvelisib 0.107 | tozasertib -0.059 | [3] -0.159 | doramapimod 0.033 | bafetinib -0.05 | nilotinib 0.659 | [5] 0.52 | dasatinib -0.117 | [7] 0.012 | tipifarnib 0.094 | mubritinib 0.008
active: [6] -0.384
